AmpC inh detg: qHTS Inhibitors of AmpC Beta-Lactamase (assay with detergent) | Potency, µM (doses to about 114 µM), inactives show at the top dose activity change, negative = inhibition, most hits filed as inhibitors | P00811 | 370,000 compounds, 0.041% hits | AmpC hydrolysis of nitrocefin, absorbance 480 nm, 0.01% Triton;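 further: 0% = no-compound wells and -100% = no-enzyme wells; nearly all actives have a fitted effect of over 25% in size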
Target sequence (P00811 whole entry, looked up): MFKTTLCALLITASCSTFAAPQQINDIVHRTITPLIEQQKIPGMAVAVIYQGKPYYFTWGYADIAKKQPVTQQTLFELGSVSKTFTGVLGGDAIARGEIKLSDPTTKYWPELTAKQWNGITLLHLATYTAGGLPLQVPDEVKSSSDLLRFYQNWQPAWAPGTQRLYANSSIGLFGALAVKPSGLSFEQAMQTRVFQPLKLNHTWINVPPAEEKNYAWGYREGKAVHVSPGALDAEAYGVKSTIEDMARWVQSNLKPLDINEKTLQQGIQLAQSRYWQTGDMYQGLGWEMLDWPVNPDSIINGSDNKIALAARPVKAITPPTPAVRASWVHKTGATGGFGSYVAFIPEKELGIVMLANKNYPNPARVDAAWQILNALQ
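20 mM phosphate pH 7.0 + 0.01% (detergent screen) or 0.0001% Triton X-100; 5.3 nM AmpC reagent; cpd preinc 15 min RT; nitrocefin (800 uM stock) to start; A480 q20 s × 4 min; Activity was normalised to no-enzyme and no-compound control wells.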
RE007 growth inh: qHTS Assay for Inhibitors of the HIV-1 protein Vpr; 360,000 compounds, 0.21% hits; Potency, µM (series often up to 92.2 µM), for inactives: at the highest dose activity change, negative = less growth, hits mostly inhibitors; S. pombe RE007 Vpr strain, BacTiter-Glo ATP luminescence, 24 h; active means well fitted falling curve with a large enough effect; inconclusive means small, poorly fitted or top-dose-only effect; inactive means no such curve, though single readings can be large or run the other way; further: nearly all actives have a fitted effect of over 50% in size
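Fission yeast strain RE007, carrying one chromosomally integrated HIV-1 vpr copy, was seeded at OD 0.01 in PMG+AL medium with 23 nL pinned compound. After 24 h at 30 °C and 99% humidity, viability was read by BacTiter-Glo luminescence.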
AmpC no deterg: qHTS Inhibitors of AmpC Beta-Lactamase (assay without detergent); P00811; AmpC nitrocefin hydrolysis, absorbance 480 nm, 0.0001% Triton; Potency, µM (doses to about 57.1 µM), inactives show top-dose activity change, negative = inhibition, actives largely listed as inhibitors; 330,000 compounds, 0.52% hits; AID 485341, 2010;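 further: plate controls were no compound for no effect and no enzyme for full effect; nearly all actives have a fitted effect of over 20% in size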
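20 mM phosphate pH 7.0 + 0.01% (detergent screen) or 0.0001% Triton X-100; 5.3 nM AmpC reagent; cpd preinc 15 min RT; nitrocefin (800 uM stock) to start; A480 q20 s × 4 min; Activity was normalised to no-enzyme and no-compound control wells.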
AMA1 RON2 block: qHTS for Inhibitors of AMA1-RON; Towards Development of Antimalarial Drug Lead: Primary Screen; Plasmodium falciparum AMA1 (3D7) - RON2 peptide interaction; AlphaScreen AMA1-biotinylated RON2 peptide binding; Potency, µM (top dose mostly 58.2 µM), for inactives: top-dose activity change, negative = inhibition, usual class: inhibitors; 360,000 compounds, 0.2% hits;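 further: 0% = vehicle wells and -100% = peptide control; nearly all actives have a fitted effect of over 45% in size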
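AMA1 (3D7) with his tag at 25 nM final met compounds first, then biotinylated RON2 peptide at 25 nM; detection used donor plus acceptor beads, 10 µg/mL apiece, read by AlphaScreen after 30 min at room temperature.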
* = called active by the depositor; ? = inconclusive; · = no result given; [ ] = remark or other dose. Compounds with a hit are over-represented: about 0.79% of the library has one in this group of screens. Unless noted, the call rests on the fitted dose curve; in most records, active means well fitted curve in the direction sought with a large enough effect; inconclusive means small, poorly fitted or top-dose-only effect, or another doubt; inactive means no such curve, though single readings can be large; an effect the other way counts as inactive or inconclusive. Unless noted, on the % scale 0 is the no-effect control and ±100 the full control effect; potency means the concentration at half of the fitted maximal effect.

SMILES	AmpC inh detg	RE007 growth inh	AmpC no deterg	AMA1 RON2 block
Cc1nc2c(=O)[nH]c(=S)[nH]c2[nH]c1=O	·	11%	·	28µM*
Oc1ccc(-c2cn3ccccc3n2)cc1	2%	-15%	-4%	0%
CCn1c2ccccc2c2cc(NC(=O)COC(=O)c3ccc(NC(=O)CC#N)cc3)ccc21	0%	2%	32µM*	-21%
Cc1ccc(N2C(=O)CC(Sc3ccccc3C(=O)O)C2=O)c([N+](=O)[O-])c1 (configuration not stated)	?	?	-23%	-6%
CCn1c(=O)cc(SCC(=O)N2CCN(c3cc(C)ccc3C)CC2)c2ccccc21	-2%	·	·	·
Cc1ccc(Cl)c(NC(=O)COC(=O)c2ccccc2C(=O)c2ccc(Cl)c([N+](=O)[O-])c2)c1Cl	1%	1%	20µM*	0%
O=[N+]([O-])c1cc(S(=O)(=O)c2ccc(N3CCCCC3)c([N+](=O)[O-])c2)ccc1N1CCCCC1	2%	-19%	10µM*	-20%
COc1ccc(OC)c(Nc2c3ccccc3nc3ccccc23)c1	1%	1%	1%	20µM*
NS(=O)(=O)c1ccc(NC(=O)COc2cccc3ccccc23)cc1	1%	7%	13µM*	-1%
Cc1cc(C)c2c(=O)n(CC(=O)NCCCN3CCN(c4ccccc4F)CC3)sc2n1	?	?	-7%	-1%
Cc1ccc(NC(=O)c2cc(C)n(-c3ccccc3)c2C)cc1	5%	23%	-28%	-5%[11.6 µM]
COc1cccc(NS(=O)(=O)c2ccc3c(c2)CC(=O)N3)c1	-3%	-4%	-30%	14%
CN(C)c1ccc(C2C=C(c3ccccc3)Nc3nnnn32)cc1 (configuration not stated)	10%	·	·	·
COc1ccc2c(c1)-c1c(sn(-c3ccccc3)c1=S)C(C)(C)N2	-13%	4%	-32%	13µM*
CCCCOc1nnc(-c2ccc(OCC)cc2)c2ccccc12	-12%	·	·	·
CCOC(=O)c1cccc(NC(=O)CC2C(=O)N(c3ccc(Cl)cc3)C(=O)N2C2CCCC2)c1 (configuration not stated)	0%	·	·	·
Cc1ccc2c(c1)c(C)cc[n+]2Cc1ccccc1	-8%	-26%	-24%	-7%
COc1ccc(C2CC(=O)Oc3c(C(CCN4CCCC(C)C4)c4ccc(N(C)C)cc4)c(OC)cc(OC)c32)cc1 (configuration not stated)	-3%	13%	182%	18µM*
Cc1cc(C)cc(NC(=O)CCc2nnc3n(C)c(=O)c4sccc4n23)c1	5%	·	·	·
OC(c1ccccc1)(c1nc(-c2cccc(C(F)(F)F)c2)cs1)C(F)(F)F (configuration not stated)	·	28µM*	·	17%
O=c1c2c3c(sc2nc2n1CCCC2)CCCC3	?	28µM*	-13%	-14%
O=C(Nc1ccc(Cl)cc1)N1CCC(CN2CCCCCC2)CC1	6%	·	·	·
CN(C)C(=O)CN(c1ccc(F)c(Cl)c1)S(C)(=O)=O	-2%	-4%	-4%	4%
COCC(C)Nc1ncnc2c1cnn2-c1ccc(C)c(C)c1 (configuration not stated)	-4%	·	·	·
O=C(NCc1ccc2[nH]c3c(c2c1)CCCC3)c1ccc(S(=O)(=O)N2CCCC2)cc1	-13%	1%	-10%	-9%
SMILES	AmpC inh detg	RE007 growth inh	AmpC no deterg	AMA1 RON2 block
O=C(Nc1nc(-c2cccs2)cs1)c1ccc(Cl)cc1	6%	?	28µM*	-4%
Cc1ccc(-c2c(CN3CCN(c4cccc(C(F)(F)F)c4)CC3)csc2C)cc1	-3%	·	·	·
COc1ccc(CSc2nc3ccncc3n2CC(=O)Nc2cc(C)cc(C)c2)cc1	5%	·	·	·
COc1cccc(-n2c(-c3cccc(F)c3)nc3c(cnn3-c3ccc(C)cc3)c2=O)c1	2%	·	·	·
COc1ccc(N2CCN(c3oc(Cc4ccccc4)nc3C#N)CC2)cc1	3%	0%	-12%	17µM*
O=c1[nH]c(=O)n(CCC2=CCCCC2)c(O)c1/C=N/Nc1cccc2ccccc12	4%	2%	28µM*	21%
Cc1ccc(N2C(=O)CC(Sc3ccccc3C(=O)O)C2=O)cc1 (configuration not stated)	-14%	10µM*	-10%	7%
O=C(COC(=O)c1ccc(O)cc1O)N=c1sccn1Cc1ccccc1Cl	-14%	-9%	-22%	-2%
FC(F)(F)c1ccc(/C=N/N2CCN(Cc3ccccc3)CC2)cc1	?	-25%	-2%	20µM*
O=C(CSCc1cnn(-c2ccccc2)c1-n1cccc1)NCc1ccccc1F	-1%	·	·	·
N#C/C(=C\c1cccnc1)C(=O)Nc1cccc2ccccc12	-2%	32µM*	-12%	13%[11.6 µM]
Nc1nc(-c2ccccc2)c(N=Nc2ccccc2Cl)s1	?	-7%	-34%	14µM*
O=C(Nc1nc2ccccc2[nH]1)c1ccccc1F	?	6.3µM*	-22%	63%
O=C1c2ccccc2-c2cccc(NS(=O)(=O)c3ccc(C(F)(F)F)cc3)c21	6%	5%	5.6µM*	-12%
O=C(Nc1ccccc1C(=O)N/N=C/c1ccco1)c1ccccc1	-5%	?	-50%	11%
CCOC(=O)CN1CC23C=CC(O2)C(C(=O)Nc2ccc(OCC)cc2)C3C1=O (configuration not stated)	?	2%	7.9µM*	-2%
Cc1cccc(C(=O)NC2=NC(c3ccc(Cl)cc3)CC(=O)N2)c1 (configuration not stated)	3%	·	·	·
Cc1ccc(C)c(NC(=S)NCc2ccc3[nH]c4c(c3c2)CCCC4)c1	-5%	-10%	35µM*	28%
CN(c1ccc(OCC(=O)Nc2nc(-c3ccccc3)cs2)cc1)S(=O)(=O)c1ccc(F)cc1	-1%	17%	-17%	-5%
Clc1ccc(/C=C/c2nc3ccccc3[nH]2)cc1	?	?	-44%	8%

Screens from PubChem BioAssay.
